Screen size: about 1,400 compounds; about 45 (3%) were called active.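 How the source made its calls: active means half-maximal dose of signal decrease from fit no higher than ten times the top valid tested dose; inconclusive means fit invalid, or curve flat with 30 to 70% inhibition; inactive means the rest.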 A selection follows. Measured potencies and affinities stand elsewhere.
These compounds were tested against Lysine-specific demethylase 4A (Homo sapiens) (UniProt O75164) (assay: inhibition of JMJD2A H3K9me3 demethylation – biochemical, DELFIA europium, cherry-picked samples, selectivity assay for GASC-1 inhibitor project, dose response (AID 488840;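 further: europium signal reports the dimethyl H3K9 product detected by antibody so inhibitors lower it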)). Conditions: GST-JMJD2A(1-420) H3K9me3 demethylation; series mostly up to 6 µM.
Lysine-specific demethylase 4A (Homo sapiens), sequence (O75164 whole entry, looked up): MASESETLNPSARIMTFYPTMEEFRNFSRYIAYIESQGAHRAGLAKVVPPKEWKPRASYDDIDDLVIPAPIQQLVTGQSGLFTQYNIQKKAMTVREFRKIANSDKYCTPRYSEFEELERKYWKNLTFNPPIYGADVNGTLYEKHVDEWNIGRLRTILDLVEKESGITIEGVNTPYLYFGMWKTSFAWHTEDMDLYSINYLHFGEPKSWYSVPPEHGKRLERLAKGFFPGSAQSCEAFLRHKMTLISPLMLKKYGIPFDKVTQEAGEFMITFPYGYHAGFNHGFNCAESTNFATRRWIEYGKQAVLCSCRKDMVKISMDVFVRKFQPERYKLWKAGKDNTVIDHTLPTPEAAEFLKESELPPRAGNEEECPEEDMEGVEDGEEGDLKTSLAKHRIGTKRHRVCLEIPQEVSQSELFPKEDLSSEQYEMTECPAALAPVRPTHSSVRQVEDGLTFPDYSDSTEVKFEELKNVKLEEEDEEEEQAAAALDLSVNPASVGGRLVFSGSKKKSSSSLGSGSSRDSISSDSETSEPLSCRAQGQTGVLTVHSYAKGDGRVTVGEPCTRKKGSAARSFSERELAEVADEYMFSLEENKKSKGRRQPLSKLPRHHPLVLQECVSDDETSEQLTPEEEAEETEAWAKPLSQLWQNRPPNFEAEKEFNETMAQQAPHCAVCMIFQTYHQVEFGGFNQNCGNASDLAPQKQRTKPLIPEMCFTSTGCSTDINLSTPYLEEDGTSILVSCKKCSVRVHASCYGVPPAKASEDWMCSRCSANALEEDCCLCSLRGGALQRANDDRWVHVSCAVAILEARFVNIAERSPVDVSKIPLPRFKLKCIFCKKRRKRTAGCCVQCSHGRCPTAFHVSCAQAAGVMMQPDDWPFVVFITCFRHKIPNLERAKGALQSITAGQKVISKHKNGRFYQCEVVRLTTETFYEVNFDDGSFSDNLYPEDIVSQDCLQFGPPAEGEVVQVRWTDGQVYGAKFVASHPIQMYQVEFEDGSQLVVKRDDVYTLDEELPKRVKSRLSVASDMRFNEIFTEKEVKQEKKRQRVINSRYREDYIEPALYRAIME

outcome, inactive:
CC(C)C[C@@H]1CN=C(N)N1C[C@@H]1CCCN1C[C@H](C)N1C[C@@H](Cc2ccccc2)N(CCc2ccc(Cl)c(Cl)c2)C1=N
Cc1ccc(S(=O)(=O)N2CCOCC2)cc1C(=O)NNC(=O)c1ccoc1C
COCCCNC(=O)CC1C[C@H](C(=O)N2CCOCC2)[C@@]2(C)c3[nH]c4ccccc4c3CCN2C1=O (stereo partly specified)
Cc1noc(C)c1CCC(=O)N1CCCC(CCC(=O)NCc2ccccc2F)C1 (stereo unspecified)
COCCn1c(N)c(C(=O)NCC2CCCO2)c2nc3ccccc3nc21 (stereo unspecified)
Cn1c(=O)c2c(nc(NC3CCCCC3)n2Cc2ccccc2)n(C)c1=O
CC(=O)C[C@@H](O)CC(=O)[C@@H]1OC(=O)[C@@H](C)C/C=C\Cc2ccccc21
CCN1C(=O)C(CC(=O)Nc2ccc(OC)cc2)N(CCc2ccccc2F)C1=S (stereo unspecified)
COC(=O)C1CC(O)CN1C(=O)NC1CCCCC1 (stereo unspecified)
CNc1nc2c(c(=O)[nH]c(=O)n2C)n1CCCc1ccccc1
CCCCn1c(=O)[nH]c(=O)c2c1nc(-c1cc(Cl)c(OC)c(OC)c1)n2C
COc1ccc(/C=N/NS(=O)(=O)c2ccc(NC(C)=O)cc2)cc1
N/C(=N\S(=O)(=O)c1cc(C(F)(F)F)cc(C(F)(F)F)c1)c1ccccc1
C[C@@H]1CN([C@@H](C)CO)C(=O)c2cc(NC(=O)Nc3ccc4c(c3)OCO4)ccc2O[C@H]1CN(C)S(=O)(=O)c1ccc(F)cc1
COC(=O)c1ccc(CSc2nc3sc(C(=O)O)c(C)c3c(=O)[nH]2)cc1
CC1CCN(C(=S)NC(=O)c2cccc([N+](=O)[O-])c2)CC1
COc1ccccc1CNC(=O)COc1ccc(S(=O)(=O)N2CCOCC2)cc1C
O=C(CN1C(=O)c2ccccc2C1=O)NCC1COc2ccccc2O1 (stereo unspecified)
O=C(NC1CC2CCC1C2)C1COc2ccccc2O1 (stereo unspecified)
COc1ccccc1/C=C1\SC(=S)N(CCC(=O)NNC(=O)c2ccccc2OC)C1=O
CNC[C@@H]1Oc2c(NC(=O)Nc3ccccc3)cccc2C(=O)N([C@@H](C)CO)C[C@H]1C
N#Cc1cc(-c2ccccc2)nnc1Sc1ccccc1
COc1ccc(OCC(=O)N2CCC3(CC2)CC(=O)c2ccccc2O3)cc1
CCc1ccc([C@@H]2CC=C(C(=O)O)[C@H](c3ccc(Br)cc3)N2S(=O)(=O)c2ccc(C)cc2)cc1
Cc1ccc(S(=O)(=O)N2[C@@H](c3ccc(Br)cc3)C(C(=O)O)=CC[C@H]2c2cccc(Cl)c2)cc1
O=C(Oc1ccc(N2C(=O)CCC2=O)cc1)c1ccccc1
O=C(Nc1nnc(-c2cc(Cl)ccc2Cl)o1)c1ccco1
O=C(CC1C[C@H](C(=O)N2CCCCC2)[C@@]2(CCc3ccccc3)c3[nH]c4ccccc4c3CCN2C1=O)NCCC1=CCCCC1 (stereo partly specified)
Cc1ccc(OCC(=O)Nc2ccccc2Sc2ccccc2)c([N+](=O)[O-])n1
O=c1oc(C2(O)CCCCC2)cc2ccccc12
COc1ccc(C(=O)O/N=C(\C)c2cnccn2)cc1
COc1ccc(NC(=O)N(C)C[C@H]2Oc3ccc(NC(=O)CCC(F)(F)F)cc3C(=O)N([C@H](C)CO)C[C@@H]2C)cc1
O=C(CSc1nc(-c2ccccc2)cc(=O)[nH]1)NCc1ccc2c(c1)OCO2
O=S(=O)(c1ccc2nc(Nc3ccccc3)ccc2c1)N1CCCCC1
N#Cc1cnn(CC2CCCCC2)c1N
CC(=O)C(Sc1nc(N2CCOCC2)nc(N2CCOCC2)n1)C(=O)Nc1ccccc1 (stereo unspecified)
CCOC(=O)C1=C(C)NC(=O)NC1c1ccc(Br)s1 (stereo unspecified)
CCOC(=O)C1=C(c2ccccc2)NC(=O)NC1c1ccc(O)c(OCC)c1 (stereo unspecified)
Cc1cc(SCC(=O)c2ccccc2)n2nc(C)nc2n1
N=c1nc(-c2ccccc2)ccn1O
O=C(NCC1CCCO1)Nc1ccccc1 (stereo unspecified)
CCOc1ccc(CN2CCN(Cc3nc(C(C)C)cs3)CC2CCO)cc1 (stereo unspecified)
O=C(OCc1c(Cl)cccc1Cl)c1cnccn1
Cc1ccc(NN=Nc2nc3c([nH]2)c(=O)n(C)c(=O)n3C)cc1
Cn1c(=O)c2[nH]c(N3CCN(c4cccc(O)c4)CC3)nc2n(C)c1=O
C#CCOCCOCCOCCNc1nc(N2CCN(C(=O)C([C@@H](C)O)n3cc([C@@H](N)CCCCN)nn3)CC2)nc(N2CCN(C(=O)[C@H](CC(N)=O)n3cc([C@@H](N)C(C)C)nn3)CC2)n1 (stereo partly specified)
COc1ccc(/C=N/N(C)c2cc(=O)n(C)c(=O)[nH]2)cc1OC
Nc1ccc(S(=O)(=O)NC2(C(F)(F)F)NC(=O)N(c3ccc(F)cc3)C2=O)cc1 (stereo unspecified)
COc1ccc(N(Cc2cc3cccc(C)c3[nH]c2=O)S(C)(=O)=O)cc1
O=C(Nc1ccccc1)N(CCc1nc2ccccc2[nH]1)C1CCCC1
O=C(Cn1cnc2c(OCc3ccccc3)ncnc21)NCCCc1ccccc1
COc1ccc(NC(=O)NCCCCc2ccccc2)c(OC)c1
Cc1cc(NC(=O)CCC(=O)N(c2ccccc2)C2(C(=O)NC3CCCCC3)CCCC2)no1
Cc1cnc(NC(=O)c2ccc(-c3nc4ccccc4s3)o2)s1
Cn1c(/N=C/c2cc(Cl)ccc2O)nc2ccccc21
O=C(COC(=O)C1(c2ccc(Cl)cc2)CCCC1)NC1CCS(=O)(=O)C1 (stereo unspecified)
O=C(CSc1nnc(CNC(=O)c2c(F)cccc2Cl)o1)Nc1ccc2c(c1)OCCO2
COc1ccc(-c2nn3c(-c4ccco4)nnc3s2)cc1OC
CC(C)(C)n1nc2c(c1NC(=O)c1ccc(Br)o1)CS(=O)C2 (stereo unspecified)
O=C(Nc1ccc(-c2nc3ncccc3o2)cc1)c1ccc(Br)o1
CCn1c(CCn2ccnc2C)n[nH]c1=S
COC(=O)c1cc(S(=O)(=O)N2CCN(c3ccc(F)cc3)CC2)c[nH]1
COc1ccc(/C=N/n2c(=O)[nH]c3c([nH]c4ccc(Br)cc43)c2=O)cc1CN1CCOCC1
COc1ccc(S(=O)(=O)N(C)C[C@H]2Oc3ccc(NC(=O)Cn4cnnn4)cc3C(=O)N([C@H](C)CO)C[C@@H]2C)cc1
C=CCNCCOc1cccc(Br)c1
O=C(NCc1ccccn1)c1cn(Cc2ccccc2)nn1
CC(=O)Nc1ccc(NC(=O)Cn2cnc3c(cnn3C(C)(C)C)c2=O)cc1
Cc1ccc(S(=O)(=O)N2[C@@H](c3ccc(C#N)cc3)C(C(=O)O)=C[C@H]2C(C)(C)C)cc1
CC[C@@]1(C(=O)OC)N[C@H](CN(C)C(=O)Nc2ccc(Cl)cc2)[C@@H]2C(=O)N(Cc3ccccc3)C(=O)[C@@H]21
O=C(c1cc2ccccc2oc1=O)N1CCN(CCc2ccccc2)CC1
Cc1cccc(OCc2nnc(SCC(=O)Nc3cccc(C(=O)N4CCOCC4)c3)o2)c1C
N=c1n(CC(=O)c2cccc([N+](=O)[O-])c2)c2ccccc2n1Cc1ccccc1
Nc1cccc(C(=O)Nc2ccco2)c1
COc1cc2[nH]c(=O)n(CCCCCC(=O)NCCCN3CCCC3=O)c(=O)c2cc1OC
Cc1ccc(CNC(=O)Cc2ccc(-c3ccccc3)cc2)cc1
CC(=O)c1sc(NC(=O)c2ccc(C)cc2)nc1C
CCN1CCC(=NNC(=O)c2ccc(C)c([N+](=O)[O-])c2)CC1
Cc1ccc(C2CC(c3ccccc3)=NN2C(=S)Nc2ccccc2)o1 (stereo unspecified)
CC(C)C[C@H](NC(=O)N1CCCCCC1)C(=O)O
O=C(NNC(=O)c1cccs1)c1ccc([N+](=O)[O-])cc1
CC1=NN(C(N)=S)C(=O)C1N=Nc1c(C)cc(C)cc1C (stereo unspecified)
C=CCn1c(O)c(N=Nc2ccccc2C)c2ccccc21
Cc1ccccc1CNc1nnnn1C
COC(=O)c1cc(NC(=O)CSc2nncn2C)cc(C(=O)OC)c1
COC(C/C=C\[C@H](O)[C@H](C)OCc1ccccc1)OC
CC(C)(C)OC(=O)C[C@@H]1C/C=C\C[C@H](CC(=O)N[C@H](CO)Cc2ccccc2)C(=O)N[C@@H](Cc2ccccc2)COC1=O
C[C@H](CO)N1C[C@H](C)[C@@H](CN(C)Cc2ccc(Cl)c(Cl)c2)Oc2c(NS(=O)(=O)c3cn(C)cn3)cccc2C1=O
CCOCCCNC(=O)c1c[nH]c2ccc(C)cc2c1=O
Cc1ccccc1CN1C(=O)C(O)(CC(=O)c2ccncc2)c2ccccc21 (stereo unspecified)
Cc1ccc(CNC(=O)[C@@H](NC(=O)Cc2ccccc2)C(C)C)cc1
O=C(Cc1ccccc1)NC1(O)C(=O)c2ccccc2C1=O
COc1ccc(OC)c(/C=C2\SC(=S)N(Cc3cccnc3)C2=O)c1
COc1ccc(OCC(=O)N/N=C/C(C)=C/c2ccco2)c(Br)c1
COc1ccccc1N1CCN(C(=O)CSc2nc(C)cc(=O)[nH]2)CC1
COc1ccc(-c2nnc(SC(C)C(=O)NCc3ccc4c(c3)OCO4)n2Cc2ccco2)cc1 (stereo unspecified)
CCN(CC)C(=O)N1CCc2ccccc2C1CN1C(=O)c2ccccc2C1=O (stereo unspecified)
C=CCc1c(C)nc(SC(C)C)[nH]c1=O
O=C(Cn1cnc2c(OCc3ccccc3)ncnc21)N1CCN(c2ccccn2)CC1
CC(=O)c1ccc(O[C@@H]2O[C@H](CO)[C@@H](O)[C@H](O)[C@H]2O)cc1
CC(C)(O)[C@H](O)Cc1cc2ccc(=O)oc2cc1O[C@@H]1O[C@H](CO)[C@@H](O)[C@H](O)[C@H]1O
COC(C(=O)Nc1ccc(NC(=O)C(OC)c2ccccc2)cc1)c1ccccc1 (stereo unspecified)

From PubChem BioAssay AID488840 (Broad Institute, 2010)
